PubChem BioAssay (NCI)
Compounds without any hit were thinned out: in the full panel of roughly 83,000, 20% have a hit.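 A percent growth of 40 corresponds to 60% growth inhibition; 0 means no net growth; -100 means all cells died. Active threshold: below 10.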 Unmarked numbers belong to inactive results. Activity calls are given as the source filed them.

test system: TK-10 renal; assay: NCI-60 one-dose screen, 48 h (100 = growth as untreated, 0 = no growth, -100 = all killed); conditions: 10 µM unless noted

First: CC(C)(C)c1cc(-c2nc3ccc(N4CCN(CCO)CC4)cc3[nH]2)cc(C(C)(C)C)c1O
Second: C=CCN=C1NC(=O)/C(=C/c2cc(C(C)(C)C)c(O)c(C(C)(C)C)c2)S1
The growth of the first is higher: 87.6% for the first, 79.4% for the second.

Compared with `Clc1ccc(/C=C/c2nc(N3CCOCC3)c3nc(Cl)c(Cl)cc3n2)cc1`, `Cc1oc2nc[nH]c(=O)c2c1C(=O)/C=C/c1ccc(Cl)cc1` is lower in growth: 107% for the first, 32.3% for the second.

Going from `CCOC(=O)/C=C\C(=O)NC(N)=O` to `C=CCOc1cccc(/C=C/C(=O)c2sc(Nc3cccnc3)nc2C)c1`, the growth rises from 97.8% to 113%.

Going from `O=C(Cc1c(F)cccc1Cl)Nc1ccc(S(=O)(=O)Nc2ncccn2)cc1` to `O=S(=O)(NCCCNc1nccc(-c2c(-c3ccccc3)nc3sccn23)n1)c1ccc(F)cc1`, the growth falls from 112% to 72.7%.

Going from `C=CCc1cc(Cl)cc2c(OC(C)=O)c(C(C)=O)c(-c3ccccc3)nc12` to `Cc1c(C(=O)NCc2ccccc2)[n+](=O)c2cc(F)ccc2n1[O-]`, the growth rises from 114% to 138%.

Going from `COc1ccc(C(=O)c2cc(OC)c(OC)c(OC)c2)cc1/C=C/C(=O)c1ccc2c(c1)OCO2` to `COc1ccc(S(=O)(=O)Nc2cc(/C=C\c3cc(OC)c(OC)c(OC)c3)cc(OC)c2OC)cc1OC`, the growth rises from 44.6% to 73.4%.

Going from `CCN(CC)S(=O)(=O)c1ccc2[nH]c(=O)cc(C(=O)Nc3ccc(OC)cc3OC)c2c1` to `CCN(CC)CCSc1c2ccc(Cl)cc2nc2ccc(OC)cc12`, the growth falls from 115% to 84.1%.

Compared with `O=C(Nc1cc(C(F)(F)F)cc(C(F)(F)F)c1)Nc1ccc(OCc2nnc(-c3ccc(Cl)cc3)o2)c(F)c1`, `CC(=O)Nc1ccc2c(c1)/C(=C\C=C/c1ccc([N+](C)(C)C)cc1)c1ccccc1-2` is higher in growth: 21.1% for the first, 103% for the second.

Going from `O=C1CCCCN1CCCCC#Cc1ccccc1C#Cc1ccccn1` to `COc1ccc2c(c1)C=CC(C#N)N2C(=O)c1ccccc1` (centres undefined), the growth falls from 136% to 70.9%.

Compared with `CC1(C)OC2COC3(C(=O)O)OC(C)(C)OC3C2O1` (centres undefined), `COC12CC(=O)C(C(C)=O)=C(O)C1(C)c1c(O)c(C)c(O)c(C(C)=O)c1O2` (centres undefined) is lower in growth: 94.7% for the first, 78.4% for the second.

Compared with `COc1cc(C2C=C(C)N=C3SC(C)=NN32)cc(OC)c1OC` (centres undefined), `COc1ccc2c(c1)NC(=O)CN2c1nc(C)nc2ccccc12` is lower in growth: 102% for the first, 14.8% for the second.

Compared with `O=C(/C=C/CN1CCOCC1)Nc1cc2c(Nc3cccc(Cl)c3F)ncnc2cc1OCCOC(F)F`, `CCn1cc(C2NC(=O)c3cc(F)ccc3N2)c2cccc(Cl)c21` (centres undefined) is lower in growth: 57.3% for the first, 50.4% for the second.

Going from `c1ccc([P+](CCC[P+](c2ccccc2)(c2ccccc2)c2ccccc2)(c2ccccc2)c2ccccc2)cc1` to `O=C(CNC(=O)c1cccc2ccccc12)Nc1ccccc1Oc1ccccc1`, the growth falls from 81.8% to 19.8%.

First: CCCCCC/C=C\CCCCCCCCOc1ccc(CCOP(=O)(O)OCC[N+](C)(C)C)cc1
Second: COC1=CC(c2ccc[nH]2)=N/C1=C\c1[nH]c(C)c(CCCn2cc(CCCCCCCCC[C@@H]3Cc4cc(O)ccc4C4CC[C@]5(C)[C@@H](O)CC[C@H]5C43)nn2)c1C (some centres undefined)
The growth of the first is lower: 23.5% for the first, 109% for the second.

First: O=C(Nc1ccc(I)cc1)c1cc([N+](=O)[O-])ccc1O
Second: Cc1ccc(C2=NN(c3ccc(S(=O)(=O)NC(=O)NCc4ccccc4)cc3)C(c3ccc(N(C)C)cc3)C2)c(C)c1 (centres undefined)
The growth of the first is lower: 40% for the first, 66.5% for the second.

Compared with `CCCCOc1nc2c(C)cccc2cc1C1CNC(=O)c2ccccc2N1` (centres undefined), `c1ccc2c(c1)Oc1ccccc1C2C1c2ccccc2Oc2ccccc21` is lower in growth: 98.7% for the first, 93.4% for the second.

Compared with `Nc1nc(-c2ccccc2)cs1`, `CC[C@H](C)[C@@H]1NC(=O)[C@H]([C@@H](C)O)NC(=O)C(Cc2ccccc2)NC(=O)[C@@H]2CCCN2C(=O)C(C(C)C)NC(=O)C(Cc2ccccc2)NC(=O)CNC(=O)[C@@H]2CCCN2C1=O` (some centres undefined) is higher in growth: 98.5% for the first, 116% for the second.

Work on `Cc1cc2c(C(C)C)c(O)c(O)c(C=NCCCCC(=O)O)c2c(O)c1-c1c(C)cc2c(C(C)C)c(O)c(O)c(C=NCCCCC(=O)O)c2c1O` yielded a growth of 49%.

With `CCC#CC[C@H]1C/C=C2/C(=O)C=C[C@@H]2C/C=C\CCCC(=O)O1` the growth was -1.68% (active).
In the case of `CN(C)C/C=C/C(=O)Nc1cc2c(Nc3ccc(F)c(Cl)c3F)ncnc2cc1OCCOC(F)F`, the growth is reported as 9.78% (active).
In the case of `NC(=O)c1c(NC(=O)c2ccc3c(c2)OCO3)sc2c1CCC(=O)C2`, the growth is reported as -20.2% (active).

test system: ACHN renal; assay: as above; conditions: 10 µM unless noted

Compared with `CC(C)(C)c1cc(-c2nc3ccc(N4CCN(CCO)CC4)cc3[nH]2)cc(C(C)(C)C)c1O`, `C=CCN=C1NC(=O)/C(=C/c2cc(C(C)(C)C)c(O)c(C(C)(C)C)c2)S1` is lower in growth: 89.2% for the first, 87% for the second.

Compared with `Clc1ccc(/C=C/c2nc(N3CCOCC3)c3nc(Cl)c(Cl)cc3n2)cc1`, `Cc1oc2nc[nH]c(=O)c2c1C(=O)/C=C/c1ccc(Cl)cc1` is lower in growth: 51.5% for the first, 27.2% for the second.

Going from `O=C(Cc1c(F)cccc1Cl)Nc1ccc(S(=O)(=O)Nc2ncccn2)cc1` to `O=S(=O)(NCCCNc1nccc(-c2c(-c3ccccc3)nc3sccn23)n1)c1ccc(F)cc1`, the growth falls from 100% to 26.6%.

First: Cc1c(C(=O)NCc2ccccc2)[n+](=O)c2cc(F)ccc2n1[O-]
Second: O=C(CNC(=O)c1cccc2ccccc12)Nc1ccccc1Oc1ccccc1
The growth of the first is higher: 102% for the first, 29.9% for the second.

First: C=CCOc1cccc(/C=C/C(=O)c2sc(Nc3cccnc3)nc2C)c1
Second: CC(=O)Nc1ccc2c(c1)/C(=C\C=C/c1ccc([N+](C)(C)C)cc1)c1ccccc1-2
The growth of the first is lower: 54.3% for the first, 73.2% for the second.

Going from `CCN(CC)S(=O)(=O)c1ccc2[nH]c(=O)cc(C(=O)Nc3ccc(OC)cc3OC)c2c1` to `CCN(CC)CCSc1c2ccc(Cl)cc2nc2ccc(OC)cc12`, the growth falls from 103% to 87.6%.

First: O=C1CCCCN1CCCCC#Cc1ccccc1C#Cc1ccccn1
Second: COc1ccc2c(c1)C=CC(C#N)N2C(=O)c1ccccc1 (centres undefined)
The growth of the first is higher: 86.4% for the first, 33.9% for the second.

Compared with `CC1(C)OC2COC3(C(=O)O)OC(C)(C)OC3C2O1` (centres undefined), `COC12CC(=O)C(C(C)=O)=C(O)C1(C)c1c(O)c(C)c(O)c(C(C)=O)c1O2` (centres undefined) is lower in growth: 94.4% for the first, 77.9% for the second.

Going from `COc1cc(C2C=C(C)N=C3SC(C)=NN32)cc(OC)c1OC` (centres undefined) to `COc1ccc(S(=O)(=O)Nc2cc(/C=C\c3cc(OC)c(OC)c(OC)c3)cc(OC)c2OC)cc1OC`, the growth falls from 103% to 45.1%.

Compared with `O=C(/C=C/CN1CCOCC1)Nc1cc2c(Nc3cccc(Cl)c3F)ncnc2cc1OCCOC(F)F`, `CCn1cc(C2NC(=O)c3cc(F)ccc3N2)c2cccc(Cl)c21` (centres undefined) is higher in growth: 22.2% for the first, 33.5% for the second.

Compared with `c1ccc([P+](CCC[P+](c2ccccc2)(c2ccccc2)c2ccccc2)(c2ccccc2)c2ccccc2)cc1`, `c1ccc2c(c1)Oc1ccccc1C2C1c2ccccc2Oc2ccccc21` is lower in growth: 98.5% for the first, 87.7% for the second.

Going from `COc1ccc2c(c1)NC(=O)CN2c1nc(C)nc2ccccc12` to `CCCCOc1nc2c(C)cccc2cc1C1CNC(=O)c2ccccc2N1` (centres undefined), the growth rises from 26.9% to 66.3%.

Going from `CCCCCC/C=C\CCCCCCCCOc1ccc(CCOP(=O)(O)OCC[N+](C)(C)C)cc1` to `COC1=CC(c2ccc[nH]2)=N/C1=C\c1[nH]c(C)c(CCCn2cc(CCCCCCCCC[C@@H]3Cc4cc(O)ccc4C4CC[C@]5(C)[C@@H](O)CC[C@H]5C43)nn2)c1C` (some centres undefined), the growth falls from 91.7% to 40.8%.

Compared with `O=C(Nc1ccc(I)cc1)c1cc([N+](=O)[O-])ccc1O`, `Cc1ccc(C2=NN(c3ccc(S(=O)(=O)NC(=O)NCc4ccccc4)cc3)C(c3ccc(N(C)C)cc3)C2)c(C)c1` (centres undefined) is lower in growth: 48.8% for the first, 44.7% for the second.

First: Nc1nc(-c2ccccc2)cs1
Second: CC[C@H](C)[C@@H]1NC(=O)[C@H]([C@@H](C)O)NC(=O)C(Cc2ccccc2)NC(=O)[C@@H]2CCCN2C(=O)C(C(C)C)NC(=O)C(Cc2ccccc2)NC(=O)CNC(=O)[C@@H]2CCCN2C1=O (some centres undefined)
The growth of the first is higher: 103% for the first, 58.7% for the second.

`Cc1cc2c(C(C)C)c(O)c(O)c(C=NCCCCC(=O)O)c2c(O)c1-c1c(C)cc2c(C(C)C)c(O)c(O)c(C=NCCCCC(=O)O)c2c1O` showed a growth of 62%.

`CCC#CC[C@H]1C/C=C2/C(=O)C=C[C@@H]2C/C=C\CCCC(=O)O1` was tested, and the growth was -86.8% (active).
For `COc1ccc(C(=O)c2cc(OC)c(OC)c(OC)c2)cc1/C=C/C(=O)c1ccc2c(c1)OCO2`, the growth was -76.4% (active).
With `O=C(Nc1cc(C(F)(F)F)cc(C(F)(F)F)c1)Nc1ccc(OCc2nnc(-c3ccc(Cl)cc3)o2)c(F)c1` the growth was -6.91% (active).
`CN(C)C/C=C/C(=O)Nc1cc2c(Nc3ccc(F)c(Cl)c3F)ncnc2cc1OCCOC(F)F` was tested, and the growth was -7.73% (active).
In the case of `NC(=O)c1c(NC(=O)c2ccc3c(c2)OCO3)sc2c1CCC(=O)C2`, the growth is reported as -57.7% (active).
